The values that follow come from PubChem BioAssay (NCI).

This is part of a sample that, as a whole, favours compounds with a hit. Of some 83,000 tested, about 20% had one in any assay.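 Results are percent growth after 48 hours of single-concentration exposure. 100 means growth as in untreated cells, lower positive values show inhibition; negative values down to -100 show cell death.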 Values without a mark were called inactive. Calls of active or inactive are those of the source. How the source made its calls: active means growth percent below 10; inactive means the rest.

Assay in all cases: NCI-60 one-dose screen, 48 h (100 = growth as untreated, 0 = no growth, -100 = all killed)
Test [1] has as its system NCI-H23 lung. Conditions: 10 µM unless noted.
The subject of test [2] is NCI-H226 lung. Conditions: 10 µM unless noted.
The subject of test [3] is NCI-H322M lung. The settings on record: 10 µM unless noted.
Test [4] relates to HOP-62 NSCLC. Conditions: 10 µM unless noted.
The subject of test [5] is NCI-H460 lung. The settings on record: 10 µM unless noted.
Test [6] deals with HOP-92 NSCLC. The settings on record: 10 µM.
Test [7] has as its system NCI-H522 lung. Conditions: 10 µM unless noted.
In test [8] the test system is A549/ATCC NSCLC. The settings on record: 10 µM unless noted.
Test [9] deals with 786-0 renal. Conditions: 10 µM unless noted.
Test [10] has as its system COLO 205 colon. The settings on record: 10 µM unless noted.
In test [11] the test system is DU-145 prostate. The settings on record: 10 µM unless noted.
For test [12], the system named is K-562 leukemia. The settings on record: 10 µM unless noted.
Test [13] concerns MALME-3M melanoma. Conditions: 10 µM unless noted.
For test [14], the system named is MDA-MB-231 breast. Conditions: 10 µM unless noted.
The test system of test [15] is SF-268 CNS. The settings on record: 10 µM unless noted.
Test [16] has as its system SF-295 CNS. The settings on record: 10 µM unless noted.
The subject of test [17] is SF-539 CNS. The settings on record: 10 µM unless noted.
In test [18] the test system is UACC-257 melanoma. Conditions: 10 µM unless noted.

For `O=C(CNc1nc(-c2cccc([N+](=O)[O-])c2)cs1)Nc1cccc([N+](=O)[O-])c1`, the growth in [1] is -29.7% (active); in [2], -35.9% (active); in [3] it was 58.9%; in test [4], 17.3%; in test [5], -15.7% (active); in test [6], -39.4% (active). Moreover, the growth in test [7] was -36.2% (active); in test [8], -19% (active); in test [9], -13.6% (active); in [10] it was -30.8% (active); in test [11], -6.15% (active); in test [12], 8.33% (active). Further, the growth in test [13] is -70.8% (active); in [14], -28.8% (active); in [15] it was -4.97% (active); in [16], 0.245% (active); in test [17], -29.6% (active); in test [18], -13% (active).

As for `CCOC(=O)C(=O)/C(=C\c1ccc(Cl)cc1)C(=O)N1C(=S)NC(=O)C1CC(C)C` (centres undefined), the growth in [1] was 96.5%; in test [2] it was 92%; in test [3], 95.3%; in [4] it was 95.6%; in test [5], 102%; in [6] it was 86.8%. In addition, the growth in test [7] is 91.7%; in test [8], 104%; in test [9] it was 103%; in [10], 109%; in test [11], 85.2%; in [12], 102%. For the same compound, the growth in [13] is 99.8%; in test [14], 90.8%; in test [15], 100%; in test [16], 99.9%; in test [17], 103%; in test [18] it was 105%.

For `O=C(NNc1nc2cc(F)cc(F)c2n2cccc12)c1cnccn1`, the growth in test [1] is 24.6%; in [2], 29.3%; in [3] it was 30.2%; in test [4], 14.5%; in test [5], 1.69% (active); in [6], 26.1%. Besides, the growth is 0.755% (active) in [7]; 15% in [8]; 14.3% in [9]; 6.31% (active) in test [10]; 22.4% in [11]; 14.3% in [12]. Moreover, the growth in test [13] was 23.1%; in test [14], 33.4%; in test [15] it was 21.9%; in test [16], 10.9%; in test [17], 7.61% (active); in test [18] it was 3.96% (active).

Turning to `COc1ccc(COc2ccc(/C=C3\C(=O)Nc4ccccc43)cc2OC)cc1`, the growth in test [1] was 103%; in [2] it was 103%; in test [3], 106%; in [4] it was 100%; in test [5], 103%; in test [6], 101%. Besides, the growth in test [7] was 93.4%; in [8] it was 109%; in test [9] it was 105%; in test [10], 123%; in test [11], 109%; in test [12] it was 101%. In addition, the growth in [13] was 99.7%; in test [14], 99.9%; in test [15], 103%; in test [16] it was 103%; in [17] it was 95.9%; in test [18] it was 116%.

Consider `O=C(NNc1nc2cc(F)ccc2n2c(CN3CCCC3)ccc12)c1cnccn1`, for which the growth in test [1] is 26.3%; in test [2] it was 18.2%; in [3], 27.1%; in test [4] it was 17.6%; in test [5] it was 2.93% (active); in test [6], 18.2%. The growth is -3.33% (active) in test [7]; 13.6% in test [8]; 12.7% in [9]; 7.69% (active) in [10]; 17.2% in test [11]; 11.1% in test [12]. The growth in test [13] was 37.4%; in [14], 31.4%; in test [15] it was 22.1%; in test [16] it was 6.2% (active); in [17] it was 1.5% (active); in [18] it was 0.872% (active).

On to `O=C1Nc2ccccc2/C1=C/c1ccc(COCC2CO2)n1-c1ccc(O)cc1` (centres undefined), for which the growth in [1] was 100%; in test [2], 109%; in [3], 107%; in [4], 105%; in test [5], 113%; in test [6] it was 124%. Also, the growth was 93.5% in test [7]; 104% in test [8]; 103% in test [9]; 116% in test [10]; 111% in test [11]; 107% in test [12]. In addition, the growth in test [13] is 62.9%; in test [14], 94.9%; in test [15] it was 98.7%; in test [16], 109%; in [17] it was 96.8%; in [18], 102%.

On to `O=C(NNc1nc2cc(F)ccc2n2c(CN3CCC(O)C3)ccc12)c1cnccn1` (centres undefined), for which the growth in test [1] is 20.2%; in test [2], 18.8%; in test [3], 24.8%; in test [4], 14.6%; in [5], 5.14% (active); in [6], 23.2%. Moreover, the growth is -0.38% (active) in test [7]; 15.2% in test [8]; 16.2% in test [9]; 8.58% (active) in test [10]; 24% in test [11]; 11.8% in test [12]. In addition, the growth in [13] was 12.1%; in [14], 34.2%; in test [15] it was 22.6%; in test [16], 4.11% (active); in test [17], 10.1%; in test [18], 7.04% (active).

As to `CCN(CC)c1ccc2c(c1)Oc1nc(N)c(C#N)c(N)c1C2Sc1ccc(C)cc1` (centres undefined), the growth was -90% (active) in [1]; -54.6% (active) in test [2]; -92.7% (active) in test [3]; -71% (active) in test [4]; -40.4% (active) in test [5]; -93.9% (active) in test [6]. For the same compound, the growth in [7] is -75.6% (active); in test [8], -56.9% (active); in test [9] it was -92.6% (active); in test [10], -53.6% (active); in [11], -95.5% (active); in [12] it was 0.301% (active). The growth in test [13] is -92.9% (active); in [14], -87.3% (active); in test [15] it was -52.7% (active); in test [16], -93.3% (active); in test [17], -97.8% (active); in [18] it was -74.2% (active).
